# Screens as filed in PubChem BioAssay.
# Hits are enriched below; roughly 4.4% of the tested compounds scored in any of these assays.
# D1 antag = human D1 dopamine receptor antagonism; activity change, negative = inhibition, % at 10 µM; HEK293 TREx D1 cells, calcium flux, dopamine EC80; active compounds read low; 360,000 tested, 3.2% active; P21728; in the data active = activity change below about -30%; also: % is scaled to controls: 0 for no effect and ±100 for the full control effect
# Target sequence (P21728 whole entry, looked up): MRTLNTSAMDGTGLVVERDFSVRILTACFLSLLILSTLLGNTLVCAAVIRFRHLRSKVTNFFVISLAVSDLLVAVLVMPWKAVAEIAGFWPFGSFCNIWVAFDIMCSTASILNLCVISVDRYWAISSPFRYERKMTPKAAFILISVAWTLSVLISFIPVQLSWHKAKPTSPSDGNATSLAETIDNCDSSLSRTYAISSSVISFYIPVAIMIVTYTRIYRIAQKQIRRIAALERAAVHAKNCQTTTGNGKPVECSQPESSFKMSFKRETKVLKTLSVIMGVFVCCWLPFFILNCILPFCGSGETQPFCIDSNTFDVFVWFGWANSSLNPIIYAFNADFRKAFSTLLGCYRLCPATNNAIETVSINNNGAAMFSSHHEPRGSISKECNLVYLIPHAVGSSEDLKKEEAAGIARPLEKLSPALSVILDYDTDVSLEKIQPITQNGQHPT
#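 HEK293 T-REx cells expressing inducible, force-coupled D1 receptor; no-wash Ca dye, 30–90 min RT. Cmpd → 180 s read at 1 Hz → EC80 DA → 180 s read.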
# TRHR PAM = TRH receptor (human) allosteric enhancement; enhancement, % at 2 µM; 360,000 tested, 0.66% active; AID 493056; TRHR cells, fluo-8 calcium fluorescence, EC20 TRH enhancement; in the data active = enhancement above about 30%; also: 0% is about no effect
#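 TRHR-expressing cells loaded with fluo-8 calcium dye were read kinetically (ex 480/em 530) during compound addition, then stimulated with an EC20 of TRH (10 nM final). Enhancement of the Gq-mediated intracellular calcium response was scored.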
# USP1-UAF1 inh = blocks the human USP1/UAF1 deubiquitinase complex; Potency, µM (doses to about 57.1 µM), without a hit: top-dose activity change, negative = inhibition, most hits filed as inhibitors; O94782; recombinant USP1/UAF1, Ub-Rhodamine cleavage fluorescence; AID 743255; 390,000 tested, 0.23% active; active = well fitted inhibition curve with a large enough effect; inconclusive = small, poorly fitted or top-dose-only effect; inactive = no such curve, though single readings can be large or run the other way; also: potency is read from the fitted curve at half-maximal effect; % is scaled to controls: 0 for no effect and ±100 for the full control effect; nearly all actives have a fitted effect of over 60% in size
#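 USP1/UAF1 complex (1 nM) preincubated 15 min at room temperature with compound, then Ub-Rho substrate (150 nM final) added. Kinetic fluorescence at 480/540 nm over 6 reads at 60 s intervals; 50 mM HEPES pH 7.8, 0.5 mM EDTA, 0.1 mg/ml BSA, 1 mM TCEP, 0.01% Tween-20.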
# TRHR ag = TRH receptor (human) agonism | P34981 | TRHR cells, calcium flux fluo-8, FDSS agonist mode | activation, % at 2 µM | 360,000 tested, 0.18% active | AID 493084; also: 0% is about no effect
#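 Read-out: compound-evoked intracellular calcium rise in TRHR cells, fluo-8 dye, kinetic FDSS fluorescence at 1 s/cycle following a 10-cycle baseline. Cells cultured overnight before dye loading (30 min–1.5 h, RT).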
# D1 PAM = human D1 dopamine receptor positive modulation; HEK293 TREx D1 cells, calcium flux, dopamine EC20 potentiation; AID 504651; 360,000 tested, 0.036% active; potentiation, % at 10 µM; P21728; in the data active = potentiation above about 30%; also: 0% is about no effect
# D1 agonist = activates the human D1 dopamine receptor | activation, % at 2 µM | HEK293 T-REx D1 cells, calcium flux, agonist mode | 360,000 tested, 1% active | AID 504660; also: 0% is about no effect
#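 Inducible HEK293 T-REx D1 cells, force-coupled to calcium signalling, were plated at 4000 cells/well with tetracycline and held overnight at 30 C. After no-wash calcium dye loading, compound-evoked calcium rise over 180 s flagged agonists.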
# An asterisk follows results filed as active; u = inconclusive; x = no result given. Rule as the data show it, unless noted: active = activation above about 30%; inactive = the rest.
SMILES,D1 antag,TRHR PAM,USP1-UAF1 inh,TRHR ag,D1 PAM,D1 agonist
Cc1cccc(C)c1NC(=O)Cn1cc(C(=O)C2CC2)c2ccccc21,7.7,6.4,1.4%,0.4,-1.1,-0.8
Cn1c(=O)c2c(nc(NCc3ccc4c(c3)OCO4)n2Cc2ccccc2Cl)n(C)c1=O,-80.7*,-1.0,-1.8%,-1.1,-0.3,1.5
COc1ccc(CNCc2ccccc2C(F)(F)F)cc1,24.6,-1.8,-1.5%,-0.1,-8.7,3.0
CC1(C)CC(NC(=O)C(c2ccccc2)c2ccccc2)CC(C)(C)N1,-31.9*,-5.8,-15.6%,-0.4,-1.1,2.2
CC(C)Cn1c(=O)c2sccc2n2c(CCCC(=O)NCc3ccccc3Cl)nnc12,6.7,0.8,-19.0%,-0.1,-4.8,-0.2
Nc1nnc(SCC(=O)Nc2nccs2)s1,-42.8*,-2.8,-11.6%,1.4,-5.3,0.8
CCc1cccc(CC)c1NC(=O)Cn1nnc2sc(-c3ccccc3)cc2c1=O,-2.1,-6.7,-22.4%,0.7,2.5,-0.4
O=C(Nc1ccc(-c2nc3ccccc3o2)c(O)c1)c1cc(-n2cnnc2)ccc1Cl,-9.3,9.3,-25.3%,0.9,-9.2,3.8
Cc1cc(OCC(=O)Nc2ccncc2)ccc1Br,-32.1*,-11.1,-18.9%,-0.7,-2.2,12.7
COC(=O)c1cc(CSc2nc3ccc(C)cc3[nH]2)oc1C,-47.0*,3.1,-16.7%,-1.6,-1.4,4.5
CC1CCc2c(sc(NC(=O)CCCOc3ccc(C(C)(C)C)cc3)c2C(N)=O)C1 (configuration not stated),1.1,-4.3,-10.4%,0.5,-0.5,-1.6
CCCc1nc(SC)[nH]c(=O)c1C,-2.6,34.2*,-7.6%,0.3,-1.1,0.5
CCOC(=O)c1nn(C)c(C)c1Cl,-44.1*,7.0,-10.2%,0.1,-7.2,6.5
O=C(NCc1cccnc1)Nc1ccc(Cl)cc1Cl,5.1,-0.9,-14.9%,-0.6,1.8,2.9
CCOC(=O)c1ccc(NC(=S)Nc2cccc(C)n2)cc1,6.8,13.2,1.0%,0.2,-4.5,1.1
CC1=C(C#N)c2nc(N)c(C#N)c(C)c2/C1=C\c1ccc(C)cc1,-8.1,5.9,x,-0.9,-5.4,3.4
CN1CCCCC1CCN1c2ccccc2Sc2ccc(S(C)=O)cc21 (configuration not stated),-84.1*,-4.7,-22.1%,1.6,-3.5,6.9
COc1ccccc1NS(=O)(=O)c1ccc2[nH]c(=O)[nH]c2c1,-4.6,7.2,-27.6%,-2.8,0.2,2.7
Cc1ccc2cccc(NC(=O)c3cccc4c(Br)cccc34)c2n1,-2.8,7.6,-24.5%,-3.3,-2.5,6.5
CNC(=S)N1N=C(c2ccc(C)cc2)CC1c1ccc(OC)cc1 (configuration not stated),-40.3*,9.1,-6.0%,-0.2,-1.3,-0.9
COc1ccc(/C=N/Nc2ccccc2C(=O)O)cc1Cn1cc([N+](=O)[O-])cn1,-32.1*,0.1,-0.7%,-0.3,-9.7,1.4
CCOC(=O)CCP(=O)(O)C(O)c1ccc(OC)cc1 (configuration not stated),-1.0,-1.0,-9.4%,1.5,-3.3,0.7
CC(/C=N/NC(=O)c1n[nH]c2c1CCC2)=C\c1ccccc1,-78.9*,-1.1,-6.9%,-0.6,-0.6,4.3
Cc1ccc(OCc2nc3ccccc3n2CCOc2ccc(Cl)cc2)cc1,15.3,-2.2,-19.4%,4.0,0.1,40.9*
COC(=O)c1ccc(CSc2ccc3nnc(-c4cccnc4)n3n2)o1,-46.0*,-8.9,x,-0.6,-13.9,2.2
SMILES,D1 antag,TRHR PAM,USP1-UAF1 inh,TRHR ag,D1 PAM,D1 agonist
O=C(CCN1C(=O)C2C3C=CC(C4CC34)C2C1=O)Oc1ccc(Br)cc1 (configuration not stated),-62.1*,-1.6,-8.6%,0.0,-10.5,2.2
CC(C)(C)SCCNS(=O)(=O)c1ccc(Cl)cc1,-8.0,0.9,-5.4%,-0.9,-4.3,-0.1
Cc1cc2oc(C(=O)Nc3ccc(S(=O)(=O)Nc4onc(C)c4C)cc3)cc(=O)c2cc1C,10.1,2.2,-19.4%,0.0,-2.6,0.7
CCCCNC(=O)Cn1nc(N2CCN(c3ccccc3OC)CC2)ccc1=O,-42.1*,17.9,-21.9%,-0.2,-0.8,0.8
O=C(CNC(=O)c1ccc(Cl)cc1Cl)OCc1ccccc1,-31.9*,10.1,-1.5%,-0.3,-4.5,-0.4
CC1CCN(C(=O)c2ccc3c(c2)N(Cc2ccccc2)C(=O)c2ccccc2S3(=O)=O)CC1,-5.3,4.0,-21.7%,0.2,-2.9,7.0
CC(C)(C)OC(=O)N1CCC(c2c(C(=O)NCc3ccccc3)cnn2-c2cccc(F)c2)CC1,15.0,-5.4,-7.5%,1.0,7.2,0.9
CCOC(=O)N1CCc2c(sc(NCc3cccc(F)c3)c2C(=O)Nc2ccc(OCC)cc2)C1,5.9,-1.1,-7.6%,-0.5,-2.3,-0.1
O=[N+]([O-])c1ccc(N=Nc2c(Cl)cc(O)cc2Cl)cc1,-46.3*,-4.6,-22.5%,7.2,-12.8,21.2
COC(=O)C1=C(C)N(C2CCCCC2)C(=O)/C1=C\c1cccs1,6.1,39.7*,-15.0%,-0.4,13.1,0.9
Cc1cn(C)c(CC(=O)Nc2ccc(F)cc2Cl)c1C(=O)O,-6.9,2.1,-10.1%,0.3,-1.6,0.2
CCOC(=O)c1cnc2ccccc2c1NCc1ccco1,-39.2*,6.9,-13.9%,3.2,-13.8,5.0
COc1cc(C2NC(=O)NC(C)=C2C(=O)Nc2cc(C)cc(C)c2)ccc1O (configuration not stated),7.6,-0.9,-14.4%,-0.4,-0.8,0.3
COc1ccc(F)cc1S(=O)(=O)NCCc1csc2nc(-c3cccc(C)c3)nn12,x,2.0,-13.7%,0.4,-1.5,17.4
CCOC(=O)N1CCN(Cc2nc(-c3cccc(C)c3)no2)CC1,-31.3*,0.0,-11.5%,0.1,-1.2,10.1
Cc1ccccc1CNC(=O)C1CCCCN1S(=O)(=O)c1ccc(F)cc1 (configuration not stated),-32.2*,-1.2,8.7%,-0.6,-6.3,0.0
COc1ccc([C@]23Cc4cc(C#N)ccc4C(O2)C2=C(CC4(CCCCC4)OC2=O)O3)cc1,1.0,-24.1,x,0.0,1.9,1.9
